In PubChem BioAssay (EPA / NIEHS):
Records with an inconclusive call do not appear. Active and inactive are the calls of the source. Rule for the calls, unless noted: active = hit-call score of the fitted dose curve at least 0.9, where 1 is the maximum; inconclusive = response in the unintended direction; inactive = score below 0.9.

How the values were obtained:
[1] = TOX21_TRB_BLA_Antagonist_Followup_viability: Viability Assessment in the Tox21 Thyroid Hormone Receptor beta Antagonism Beta-lactamase (BLA) Follow-Up Assay (AID 2283961)
Procedure, shortened: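 In the same wells as the reporter read, cell health was gauged by CellTiter-Glo ATP luminescence, with signal loss indicating reduced viability. Cells had been exposed to test compounds for 18 h.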

THRB (gene 7068) [2] = biological target: THRB (gene 7068) (UniProt P10828); test: TOX21_TRB_COA_Antagonist_Followup_ratio: Tox21 Thyroid Hormone Receptor beta Antagonism through Coactivator Recruitment Follow-Up Assay, Ratio (AID 2283967)
Sequence of THRB (gene 7068) (P10828 whole entry, looked up, the tested form may be a part): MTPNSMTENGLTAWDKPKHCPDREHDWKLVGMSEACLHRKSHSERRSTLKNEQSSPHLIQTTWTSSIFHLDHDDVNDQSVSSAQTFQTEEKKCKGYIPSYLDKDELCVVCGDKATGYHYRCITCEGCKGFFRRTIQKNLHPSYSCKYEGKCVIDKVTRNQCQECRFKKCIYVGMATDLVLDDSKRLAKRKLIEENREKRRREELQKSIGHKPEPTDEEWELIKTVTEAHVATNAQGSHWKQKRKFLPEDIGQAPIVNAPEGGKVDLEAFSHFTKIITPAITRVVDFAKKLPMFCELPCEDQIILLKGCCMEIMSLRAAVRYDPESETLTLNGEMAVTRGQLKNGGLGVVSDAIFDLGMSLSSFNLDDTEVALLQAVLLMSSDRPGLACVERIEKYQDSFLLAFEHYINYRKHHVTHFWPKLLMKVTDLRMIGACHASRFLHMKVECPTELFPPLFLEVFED
Procedure, shortened: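 Coactivator (SRC-2) recruitment to purified GST-TRβ ligand-binding domain is monitored by terbium-to-fluorescein energy transfer, emission ratio 520:495 nm. DMSO wells define 0% and T3 wells 100% activity.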

[3] = biological target: Retinoic acid receptor RXR-alpha (Homo sapiens) (UniProt P19793); test: TOX21_TR_RXR_BLA_Antagonist_Followup_ratio: Tox21 Thyroid Hormone Receptor beta Retinoid X Receptor alpha (RXRa) Antagonism Beta-lactamase (BLA) Follow-Up Assay, Ratio (AID 2283972)
Sequence of Retinoic acid receptor RXR-alpha (Homo sapiens) (P19793 whole entry, looked up): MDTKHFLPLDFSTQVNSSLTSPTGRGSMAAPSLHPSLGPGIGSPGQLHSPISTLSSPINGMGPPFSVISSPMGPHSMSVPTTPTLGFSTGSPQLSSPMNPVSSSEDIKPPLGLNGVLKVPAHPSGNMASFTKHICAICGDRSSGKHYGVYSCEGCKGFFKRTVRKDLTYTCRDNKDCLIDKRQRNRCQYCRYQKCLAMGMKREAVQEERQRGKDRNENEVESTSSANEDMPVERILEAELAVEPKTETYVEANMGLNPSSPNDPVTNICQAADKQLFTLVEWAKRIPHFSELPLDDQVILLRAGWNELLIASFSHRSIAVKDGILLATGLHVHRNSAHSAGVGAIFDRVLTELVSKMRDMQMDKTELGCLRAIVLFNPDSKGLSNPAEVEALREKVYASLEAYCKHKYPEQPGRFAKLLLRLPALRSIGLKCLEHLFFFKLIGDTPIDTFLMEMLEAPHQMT
Procedure, shortened: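 Compounds were tested in triplicate at 11 concentrations on RXRa-bla HEK293T cells for 16 h. Substrate cleavage ratio, normalized to DMSO, gave the endpoint.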

THRB (gene 7068) [4] = biological target: THRB (gene 7068) (UniProt P10828); test: TOX21_TRB_BLA_Antagonist_Followup_ratio: Tox21 Thyroid Hormone Receptor beta Antagonism Beta-lactamase (BLA) Follow-Up Assay, Ratio (AID 2283958)
Procedure, shortened: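 Read-out: blue/green (460:530 nm) ratio of cleaved to uncleaved CCF4-AM after 2 h at room temperature, fitted against DMSO baseline. HEK293T UAS-bla cells carrying GAL4-human TRβ LBD were exposed 18 h, 37C/5% CO2.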

THRB (gene 7068) [5] = biological target: THRB (gene 7068) (UniProt P10828); test: TOX21_TRB_BLA_Agonist_Followup_ratio: Tox21 Thyroid Hormone Receptor beta Agonism Beta-lactamase (BLA) Follow-Up Assay, Ratio (AID 2283954)
Procedure, shortened: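 Agonist mode: compounds (11-point, triplicate) incubated 18 h with HEK293T cells carrying GAL4-DBD/human TRβ-LBD and UAS-β-lactamase. Blue/green (460/530 nm) FRET ratio read after 2 h CCF4-AM loading; CellTiter-Glo viability run in the same plates.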

[6] = TOX21_TRB_BLA_Agonist_Followup_viability: Viability Assessment in the Tox21 Thyroid Hormone Receptor beta Agonism Beta-lactamase (BLA) Follow-Up Assay (AID 2283956)
Procedure, shortened: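 Viability was read as CellTiter-Glo luminescence in the same wells as the TRb-bla agonist read-out. HEK293T GAL4-TRb LBD cells were treated for 18 h (37C, 5% CO2) at 11 concentrations in triplicate. Fits were bidirectional versus DMSO baseline.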

THRB (gene 7068) [7] = biological target: THRB (gene 7068) (UniProt P10828); test: TOX21_TRB_COA_Agonist_Followup_ratio: Tox21 Thyroid Hormone Receptor beta Agonism through Coactivator Recruitment Follow-Up Assay, Ratio (AID 2283963; active = hit-call score of the fitted dose curve at least 0.9, where 1 is the maximum; inactive = score below 0.9)
Procedure, shortened: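 First, the GST-fused TRβ ligand-binding domain (5.0 nM) was incubated with test compound in 0.10% BSA. Next, fluorescein-tagged SRC-2 peptide (200 nM) and terbium anti-GST antibody (2 nM) were added. Finally, TR-FRET emission ratios were normalized against DMSO and T3 controls.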

[8] = biological target: Retinoic acid receptor RXR-alpha (Homo sapiens) (UniProt P19793); test: TOX21_TR_RXR_BLA_Agonist_Followup_ratio: Tox21 Thyroid Hormone Receptor beta Retinoid X Receptor alpha (RXRa) Agonism Beta-lactamase (BLA) Follow-Up Assay, Ratio (AID 2283968)
Procedure, shortened: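 Read-out: blue/green (460:530 nm) FRET ratio from cleaved vs uncleaved CCF4 substrate, fitted for gain of signal relative to DMSO. Cells: HEK293T with RXRa-UAS-bla reporter; 16 h compound exposure, 11 concentrations, triplicate.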

[9] = TOX21_TR_RXR_BLA_Agonist_Followup_viability: Viability Assessment in the Tox21 Thyroid Hormone Receptor beta Retinoid X Receptor alpha (RXRa) Agonism Beta-lactamase (BLA) Follow-Up Assay (AID 2283970)
Procedure, shortened: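 CellTiter-Glo ATP quantitation as viability read-out in RXRa-bla HEK293T cells (2,500/well, charcoal-stripped 2% FBS medium), 16h compound incubation at 37C. Loss of signal versus DMSO taken as cytotoxicity, analyzed by bidirectional curve fitting.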

[10] = CCTE_Harrill_HTTr_Viability_DMEM_6hr: (Pilot) CCTE's 6-hour Cell Viability Assessment for the High-Throughput Transcriptomics (HTTr) Platform, in MCF-7 cells cultured in DMEM + 10% fetal bovine serum, Harrill Lab (AID 2283973; active = hit-call score of the fitted dose curve at least 0.9, where 1 is the maximum; inactive = score below 0.9)
Procedure, shortened: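 Propidium iodide uptake imaged by high-content analysis after six hours of chemical treatment in an eight-concentration series. Cells: MCF-7 grown in DMEM with 10% fetal bovine serum; DMSO as baseline.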

Measured: AC50

COC(=O)Nc1nc2ccccc2[nH]1
inactive: [1] | THRB (gene 7068) [2] | [3]

CN(C)c1ccc(C(=O)c2ccc(N(C)C)cc2)cc1
inactive: [1] | THRB (gene 7068) [2] | [3]
active: THRB (gene 7068) [4] 2.66 µM

Cc1ccc(N)cc1
inactive: THRB (gene 7068) [5] | [6] | THRB (gene 7068) [7] | [8] | [9]

Clc1ccc(Cl)c(Cl)c1
inactive: THRB (gene 7068) [5] | [6] | THRB (gene 7068) [7] | [8] | [9]

CS(=O)(=O)NC(=O)c1cc(Oc2ccc(C(F)(F)F)cc2Cl)ccc1[N+](=O)[O-]
inactive: [10]
